# This is a sample that favours compounds with a hit; in the whole collection about 4.8% have one here.
# hgDAF12 agonist: activates the H. glycines DAF-12 receptor ligand-binding domain; activation, % at 6.8 µM; actives 1.8% (n = 370,000); HEK293 GAL4-hgDAF12 UAS-luciferase reporter, agonist luminescence; normalized to butyrate control;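 active = activation above a cutoff set at the mean of all screened compounds plus 3 SD, cut at about 10% in these data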;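 also: 0% = DMSO wells and 100% = sodium butyrate wells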
# SMARCA2 activ: activators of SMARCA2 function | MG213 cells, MMTV-luciferase reporter, dexamethasone, overnight | activation, % at 9.1 µM | actives 1% (n = 370,000); in the data active = activation above about 7.8%;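 also: 0% = vehicle wells and 100% = reference activator wells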
# ssDAF-12 act: activates DAF-12 receptor from parasite S. stercoralis. HEK293 ssDAF-12/GRIP1 lit1-tk-luc reporter, luminescence; % of 3 µM dafachronic acid response. actives 1% (n = 370,000). activation, % at 6.8 µM;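 active = activation above the mean over all tested compounds plus 3 SD, cut at about 0.9% in these data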;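 also: 0% = DMSO-only wells and 100% = 3 µM delta7-dafachronic acid wells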
# hcDAF12 agonist: activators of H. contortus DAF-12 nuclear receptor. HEK293 hcDAF-12 lit1-tk-luc reporter, luminescence; 0% DMSO, 100% Δ7-dafachronic acid. activation, % at 6.8 µM. actives 1.4% (n = 370,000). AID 652067;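 active = activation above the mean of all tested compounds plus 3 SD, cut at about 5.5% in these data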;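 also: 100% = response to 3 µM Δ7-dafachronic acid high control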
# DAX1 inh-1: inhibitors of DAX1 repression of SF-1 activated StAR promoter | actives 1.1% (n = 370,000) | HEK293T StAR-luciferase reporter, SF-1/DAX-1 repression relief | inhibition, % at 6.8 µM;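 active = inhibition above the mean over all tested compounds plus 3 SD, cut at about 3.6% in these data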;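 also: 0% = DAX-1 cells with DMSO and 100% = cells lacking DAX-1 with DMSO; higher inhibition means more luminescence from relief of DAX-1 repression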
# DAX1 inh-2: NR0B1 (DAX1) inhibition; P51843; HEK293 Gal4-DAX1 luciferase reporter, luminescence; inhibition, % at 6.75 µM; AID 504766; actives 0.99% (n = 340,000);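 active = inhibition above the mean over all tested compounds plus 3 SD, cut at about 4.2% in these data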;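 also: 0% = DAX1-transfected cells with DMSO and 100% = empty-vector control cells with DMSO; inhibition shows as a rise in luminescence from relieved DAX1 repression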
# Target sequence (P51843 207-470 limits assumed): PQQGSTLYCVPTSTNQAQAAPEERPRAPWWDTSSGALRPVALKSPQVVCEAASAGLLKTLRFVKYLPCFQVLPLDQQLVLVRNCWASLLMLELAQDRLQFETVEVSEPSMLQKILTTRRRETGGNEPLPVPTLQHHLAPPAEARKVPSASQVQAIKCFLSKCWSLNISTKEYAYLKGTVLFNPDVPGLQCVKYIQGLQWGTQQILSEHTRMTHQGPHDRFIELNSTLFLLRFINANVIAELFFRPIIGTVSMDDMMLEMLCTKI
# SMARCA2 act conf: SMARCA2 activation, confirmation screen; MG213 cells, MMTV-luciferase with dexamethasone, luminescence, overnight; MG213 cells expressing E1A, Rb sequestered; DMSO wells 0%, reference activator 100%; AID 652260; shares compounds with SMARCA2 activ; activation, % at 9.1 µM; actives 30% (n = 3,500);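 active = activation above its plate's cutoff, the mean activation of tested wells plus 3 SD, cut at about 7.9% in these data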
# GAL4-VP16 Luc: activates GAL4-VP16 luciferase, flagging SMARCA2 activator hits. shares compounds with SMARCA2 activ. activation, % at 9.1 µM. actives 41% (n = 3,500). HEK293 GAL4-VP16 pG5luc reporter, luciferase luminescence; scaled: DMSO wells 0%, SAHA wells 100%;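 active = activation above the solvent-only control well mean plus 3 SD, averaged across control plates, cut at about 5.2% in these data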
# * = called active by the depositor; · = no result given.
SMILES,hgDAF12 agonist,SMARCA2 activ,ssDAF-12 act,hcDAF12 agonist,DAX1 inh-1,DAX1 inh-2,SMARCA2 act conf,GAL4-VP16 Luc
O=C(O)[C@@H]1[C@@H]2C[C@@H]2CN1c1ncccc1[N+](=O)[O-],-3,9.9*,-1,-2,0,3,2,0
O=C(Nc1ccc(N2CCN(C(=O)c3ccccc3)CC2)cc1)c1ccc(Br)o1,-1,0,-1,-4,-1,-1,·,·
O=C(NC(=O)N1CCN(c2ccc([N+](=O)[O-])cn2)CC1)c1ccccc1F,2,-1,-1,2,0,·,·,·
O=c1c2ccccc2sc2ccccc12,2,8.5*,-1,2,1,2,7,5.9*
Nn1c(SCC(=O)NC2CCCCC2)nnc1C1CC1,4,-1,-1,1,0,-2,·,·
C/C(=N\NC(=O)c1ccc(Cl)cc1)c1ccc(N2CCOCC2)cc1,7,-1,-1,1,0,0,·,·
O=C(Oc1c(CN2CCOCC2)cc(Cl)c2cccnc12)c1ccccc1Br,-2,8.7*,-2,-1,-1,-1,24*,-2
O=C(NC(NC(=S)Nc1c(Cl)cccc1Cl)C(Cl)(Cl)Cl)c1cccc([N+](=O)[O-])c1 (stereo unspecified),1,-3,-1,3,0,-2,·,·
Cc1ccc(CC2S/C(=N/N=C/c3ccco3)NC2=O)cc1 (stereo unspecified),0,-1,-1,1,1,1,·,·
Cc1ccc(NC(=O)c2cc([N+](=O)[O-])ccc2N2CCOCC2)cc1C,0,8.1*,-1,0,1,0,-5,1
O=C(/C=C/Nc1cccc(C(F)(F)F)c1)c1ccco1,8,8.7*,0,5,1,1,9.2*,8.5*
Cn1cnnc1SCC(=O)NC1CCCCCC1,-1,0,0,3,3,1,·,·
COC(=O)C1CCN(C(=O)COC(=O)c2ccc3[nH]c4c(c3c2)CCCC4)CC1,0,0,-1,-1,-1,0,·,·
C#CCn1c(O)c(N=NC(=O)CNC(=O)c2cccnc2)c2ccccc21,0,9.8*,-1,-2,0,0,0,1
COc1ccc(N=Nc2ccc(N)nc2N)cc1,11*,12*,0,5,3,4.6*,11*,20*
CCOC(=O)C1=C(N)OC(C)=C(C#N)C1c1ccco1 (stereo unspecified),-1,9.0*,-1,-1,0,0,1,1
NC(=O)C1CCN(C(=O)c2cc3ccccn3n2)CC1,2,0,0,1,1,2,·,·
O=[N+]([O-])c1cccc(/C([O-])=C(/C(=S)Nc2ccccc2)[n+]2ccccc2)c1,4,8.5*,0,5,1,0,0,6.3*
O=C(OCCCc1cc2ccccc2c(=O)o1)c1ccc(C(F)(F)F)cc1,-1,0,-1,-1,0,2,·,·
CCn1c(SCC(N)=O)nc2ccccc2c1=O,1,8.0*,-1,-1,-1,1,-2,0
Cc1cc(-c2ccc(Br)s2)nc(-n2cccc2)n1,9,12*,-1,0,1,0,-5,4
O=C(C1=C[C@@H](c2ccc(Br)cc2)C[C@@H](OCCCCO)O1)N1CCN(Cc2ccc3c(c2)OCO3)CC1,-4,-1,-1,-1,0,0,·,·
CCN1CCN(CCOc2cccc(Oc3ccccc3)c2)CC1,3,8.0*,-1,0,0,-1,-3,1
C/C(=C\c1ccccc1)C(=O)Nc1cc(C)on1,11*,9.9*,-1,1,0,0,5,6.9*
O=C(CN(c1cccc([N+](=O)[O-])c1)S(=O)(=O)c1ccccc1)N(Cc1ccccc1)Cc1ccccc1,-1,9.9*,-1,2,-1,1,-3,-1

# Source: PubChem
